Tests used:
PEG-3 [1] = target: PEG-3 (UniProt Q6IN02); experiment: Peg3 promoter luciferase inhibitors, potency, dose response, cell-based, HeLa, CREF/GAPDH counter-screen panel (AID 624167); conditions: CREF/GAPDH counter-screens; HeLa PEG-Prom luciferase reporter, overnight, run 1, dose range 1, at 100 µM (top of the series) unless noted
PEG-3 [2] = target: PEG-3 (UniProt Q6IN02); experiment: as above; conditions: CREF/GAPDH counter-screens; HeLa PEG-Prom luciferase reporter, overnight, run 2, dose range 1, at 100 µM (top of the series) unless noted
[3] = target: Tumor necrosis factor receptor superfamily member 10B (Homo sapiens) (UniProt O14763); experiment: caspase-8 TRAIL sensitization, hit retest, confirmation, cell-based, NB7+caspase-8, with/without TRAIL, luminescence panel (AID 651596); conditions: NB7 neuroblastoma + caspase-8, TRAIL sensitization, luminescence viability, with TRAIL, mean of runs, at 10 µM, stronger effect = higher value
[4] = as above; conditions: NB7 neuroblastoma + caspase-8, without TRAIL, luminescence viability, without TRAIL, mean of runs, at 10 µM
[5] = inhibitors of PAF-induced NFkB signaling in CF airway cells, dose response, cell-based, uHTS hits, panel, cytotoxicity readout (AID 624344); conditions: CF bronchial epithelial cells, PAF-induced NFkB reporter inhibition, with PAF, run 1; at 79 µM (top of the series) unless noted
[6] = as above; conditions: CF bronchial epithelial cells, PAF-induced NFkB reporter inhibition, with PAF, run 2; at 79 µM (top of the series) unless noted
Rat fibroblasts (CREF) [7] = experiment: Peg3 promoter luciferase inhibitors, potency, dose response, cell-based, HeLa, CREF/GAPDH counter-screen panel (AID 624167); conditions: CREF/GAPDH counter-screens; run 1, dose range 1, at 100 µM (top of the series)
Rat fibroblasts (CREF) [8] = experiment: as above; conditions: CREF/GAPDH counter-screens; run 2, dose range 1, at 100 µM (top of the series)
[9] = target: Tumor necrosis factor receptor superfamily member 10B (Homo sapiens) (UniProt O14763); experiment: TRAIL sensitizers in caspase-8 expressing neuroblastoma cells, dose response, NB7 cells plus caspase-8, luminescence, panel (AID 652002); conditions: NB7 neuroblastoma +caspase-8, TRAIL sensitization, luminescence viability, NB7+Caspase-8, with TRAIL, run 1; at 12.5 µM (top of the series)
[10] = target: Tumor necrosis factor receptor superfamily member 10B (Homo sapiens) (UniProt O14763); experiment: as above; conditions: NB7 neuroblastoma +caspase-8, TRAIL sensitization, luminescence viability, NB7+Caspase-8, with TRAIL, run 2; at 12.5 µM (top of the series)
[11] = as above; conditions: NB7 neuroblastoma +caspase-8, no TRAIL, compound-alone cytotoxicity counter-screen, luminescence viability, NB7+Caspase-8, run 1; at 12.5 µM (top of the series) unless noted
[12] = as above; conditions: NB7 neuroblastoma +caspase-8, no TRAIL, compound-alone cytotoxicity counter-screen, luminescence viability, NB7+Caspase-8, run 2; at 12.5 µM (top of the series) unless noted

PEG-3, sequence (Q6IN02 whole entry, looked up): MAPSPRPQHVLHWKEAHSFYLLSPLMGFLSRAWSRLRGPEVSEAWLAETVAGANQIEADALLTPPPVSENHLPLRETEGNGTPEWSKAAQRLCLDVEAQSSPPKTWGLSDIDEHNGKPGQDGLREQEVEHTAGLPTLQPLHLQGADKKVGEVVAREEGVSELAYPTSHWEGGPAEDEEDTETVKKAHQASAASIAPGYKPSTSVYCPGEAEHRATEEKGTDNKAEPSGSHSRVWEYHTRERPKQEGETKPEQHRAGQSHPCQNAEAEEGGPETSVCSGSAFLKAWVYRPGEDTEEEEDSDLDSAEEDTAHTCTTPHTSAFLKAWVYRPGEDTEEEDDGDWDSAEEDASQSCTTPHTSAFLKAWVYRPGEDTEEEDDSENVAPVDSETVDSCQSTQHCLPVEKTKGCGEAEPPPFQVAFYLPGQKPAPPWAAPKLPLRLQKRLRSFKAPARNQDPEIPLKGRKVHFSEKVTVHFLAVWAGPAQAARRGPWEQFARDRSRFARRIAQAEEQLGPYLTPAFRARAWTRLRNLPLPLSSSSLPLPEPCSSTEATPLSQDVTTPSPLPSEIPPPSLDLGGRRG
Tumor necrosis factor receptor superfamily member 10B (Homo sapiens), sequence (O14763 whole entry, looked up): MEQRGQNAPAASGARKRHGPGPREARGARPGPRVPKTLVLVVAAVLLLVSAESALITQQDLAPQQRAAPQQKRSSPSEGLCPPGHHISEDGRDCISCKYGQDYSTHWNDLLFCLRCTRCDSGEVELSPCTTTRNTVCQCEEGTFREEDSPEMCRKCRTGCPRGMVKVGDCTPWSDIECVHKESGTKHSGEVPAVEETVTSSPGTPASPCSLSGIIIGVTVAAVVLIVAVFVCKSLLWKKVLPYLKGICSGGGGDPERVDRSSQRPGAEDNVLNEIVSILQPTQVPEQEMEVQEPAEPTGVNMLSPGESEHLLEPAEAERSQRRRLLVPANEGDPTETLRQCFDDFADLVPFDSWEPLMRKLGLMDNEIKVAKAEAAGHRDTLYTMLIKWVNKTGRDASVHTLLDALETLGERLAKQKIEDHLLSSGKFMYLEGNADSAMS

CN1CCN(c2ccc(NC(=O)N3CCc4ccccc43)cc2)CC1
inhibition (PEG-3 [1]): 87.9% | inhibition (PEG-3 [2]): 92.8% | activity [3]: 70.6% | activity [4]: 65.9%

FC(F)Sc1ccc(NC(=S)NC(c2ccccc2)c2ccccc2)cc1
inhibition (PEG-3 [1]): 99.8% | inhibition (PEG-3 [2]): 96.5% | inhibition [5]: 116% | inhibition [6]: 103%

CN(C)c1ccc(C(C(=O)NCc2ccccc2)N(Cc2ccco2)C(=O)c2snc(C(N)=O)c2N)cc1 (stereo not given)
inhibition (PEG-3 [1]): 21.1% | inhibition (PEG-3 [2]): 29.3% | inhibition [5]: 109% | inhibition [6]: 104%

Cc1cnc(NC(=O)C2CC(=O)N(c3cccc(Cl)c3)C2)s1 (stereo not given)
inhibition (PEG-3 [1]): 97.7% | inhibition (PEG-3 [2]): 87.8% | inhibition [5]: 94.9% | inhibition [6]: 116%

COc1nc(N)c(C#N)c(-c2ccc(N(C)CCC#N)cc2)c1C#N
inhibition (PEG-3 [1]): 52.9% | inhibition (PEG-3 [2]): 53% | inhibition [5]: 97.1% [at 39.5 µM] | inhibition [6]: 84.4% [at 39.5 µM]

Cc1noc(-c2ccc(Cl)cc2)c1C(=O)O/N=C(\N)c1ccc(C(C)(C)C)cc1
inhibition (PEG-3 [1]): 99.2% | inhibition (PEG-3 [2]): 101% | activity [3]: 99.3% | activity [4]: 97.5%

Cc1cccc(-n2ncc3c(N(C)C4CCCCC4)ncnc32)c1
inhibition (PEG-3 [1]): 89% | inhibition (PEG-3 [2]): 91.4% | activity [3]: 89.4% | activity [4]: 88%

COc1cccc(-c2nnc3n2N=C(C(C)(C)C)CS3)c1
inhibition (PEG-3 [1]): 98.1% | inhibition (PEG-3 [2]): 99% | inhibition [5]: 105% | inhibition [6]: 114%

Cc1nn(C(C)(C)C)c(C)c1/C=N/OC(=O)Nc1ccc(Cl)cc1
inhibition (PEG-3 [1]): 98.8% | inhibition (PEG-3 [2]): 98.3% | activity [3]: 94.2% | activity [4]: 91.5%

C/C(=N\NC(=O)c1n[nH]c2c1CCC2)c1cccs1
inhibition (PEG-3 [1]): 98.6% | inhibition (PEG-3 [2]): 99.7% | inhibition (Rat fibroblasts (CREF) [7]): 96.7% | inhibition (Rat fibroblasts (CREF) [8]): 94.4% | activity [3]: 80.4% | activity [4]: 76.2%

CCC1=C(CC2NCCc3ccccc32)CC2c3cc(OC)c(OC)cc3CCN2C1 (stereo not given)
inhibition (PEG-3 [1]): 97.6% | inhibition (PEG-3 [2]): 99% | inhibition [5]: 115% | inhibition [6]: 105%

CCCCCCCCCCCCCCC(O)C[N+](C)(CCO)CCO (stereo not given)
inhibition (PEG-3 [1]): 94.8% | inhibition (PEG-3 [2]): 101% | inhibition [5]: 95.6% | inhibition [6]: 96.1% | activity [3]: 94.9% | activity [4]: 96.5%

O=C1CCCCC1Sc1nnc(-c2ccc3c(c2)OCO3)o1 (stereo not given)
inhibition (PEG-3 [1]): 98.4% | inhibition (PEG-3 [2]): 95% | inhibition (Rat fibroblasts (CREF) [7]): 95% | inhibition (Rat fibroblasts (CREF) [8]): 94.3% | activity [3]: 48.4% | activity [4]: 35.9% | activity, % sensitization [9]: 19.6% | activity, % sensitization [10]: 16.8% | activity, % sensitization [11]: 29.8% | activity, % sensitization [12]: 21.7%

COc1ccccc1N(C(=O)CCl)c1cn(C(C)=O)c2ccccc12
inhibition (PEG-3 [1]): 98.1% | inhibition (PEG-3 [2]): 102% | activity [3]: 99.5% | activity [4]: 98.3%

Cc1cc(C)c2sc(N(CCCN(C)C)C(=O)c3ccc(S(=O)(=O)N4CCCc5ccccc54)cc3)nc2c1
inhibition (PEG-3 [1]): 97.5% | inhibition (PEG-3 [2]): 99.2% | activity [3]: 31.6% | activity [4]: 32.4%

COc1ccc(Nc2nc(-c3ccccc3)nc3ccccc23)cc1S(=O)(=O)N1CCOCC1
inhibition (PEG-3 [1]): 61.7% | inhibition (PEG-3 [2]): 59.1% | inhibition [5]: 97.7% | inhibition [6]: 106% | activity [3]: 33% | activity [4]: 25.6%

COc1cccc(NC(=O)c2nc(S(C)(=O)=O)ncc2Cl)c1
inhibition (PEG-3 [1]): 99.3% | inhibition (PEG-3 [2]): 101% | inhibition (Rat fibroblasts (CREF) [7]): 99.4% | inhibition (Rat fibroblasts (CREF) [8]): 99.1% | activity [3]: 13.1% | activity [4]: 19.6%

CCOC(=O)c1c(C)[nH]c(C(=O)OCC(=O)Nc2sccc2C(N)=O)c1C
inhibition (PEG-3 [1]): 76.2% | inhibition (PEG-3 [2]): 101% | activity [3]: 69.8% | activity [4]: 62.2%

O=S(=O)(Nc1cccc2cccnc12)c1ccccc1
inhibition (PEG-3 [1]): 81.7% | inhibition (PEG-3 [2]): 97.7% | inhibition [5]: 102% | inhibition [6]: 109%

Cc1cc2sc3ccc(C#CC4(O)CCCCC4)cc3c(=O)c2cc1C
inhibition (PEG-3 [1]): 84.2% | inhibition (PEG-3 [2]): 93.8% | activity [3]: 91.2% | activity [4]: 90.1%

COc1cccc(CN(C)C(=O)C(CCSC)NS(=O)(=O)c2ccc3c(c2)OCCO3)c1OC (stereo not given)
inhibition (PEG-3 [1]): 73.9% | inhibition (PEG-3 [2]): 99.1% | inhibition [5]: 110% | inhibition [6]: 106%

CCCN(CC(=O)Nc1ccccc1C)C(=O)CCl
inhibition (PEG-3 [1]): 101% | inhibition (PEG-3 [2]): 98.7% | activity [3]: 97.8% | activity [4]: 98.2%

CC(/C=C/c1ccccc1)=N/NC(=O)c1cc([N+](=O)[O-])cc([N+](=O)[O-])c1
inhibition (PEG-3 [1]): 94.6% | inhibition (PEG-3 [2]): 86.3% | inhibition (Rat fibroblasts (CREF) [7]): 47.1% | activity [3]: 21.2% | activity [4]: 30.8%

CCc1ccc(C(=O)Nc2nc3ccccc3[nH]2)cc1
inhibition (PEG-3 [1]): 95.9% | inhibition (PEG-3 [2]): 97.2% | inhibition (Rat fibroblasts (CREF) [7]): 98.4% | inhibition (Rat fibroblasts (CREF) [8]): 98.5% | activity [3]: 98.2% | activity [4]: 98.5%

COc1ccc(N(C(=O)CCl)C(C(=O)NC2CCCCC2)c2cccnc2)cc1 (stereo not given)
inhibition (PEG-3 [1]): 99.1% | inhibition (PEG-3 [2]): 102% | inhibition (Rat fibroblasts (CREF) [7]): 97.1% | inhibition (Rat fibroblasts (CREF) [8]): 94.1% | activity [3]: 99.5% | activity [4]: 98.7%

Cc1csc(NC(=O)c2cn3ccccc3n2)n1
inhibition (PEG-3 [1]): 99% | inhibition (PEG-3 [2]): 99.7% | inhibition (Rat fibroblasts (CREF) [7]): 99.8% | inhibition (Rat fibroblasts (CREF) [8]): 99.8% | activity [3]: 89.6% | activity [4]: 89.8%

Cc1ccc(C(=O)NCCc2cccs2)cc1
inhibition (PEG-3 [1]): 92.3% | inhibition (PEG-3 [2]): 49.8% | activity [3]: 76.6% | activity [4]: 75.8%

COc1ccc(C(C(=O)NCC2CCCO2)N(Cc2cccs2)C(=O)c2snc(C(N)=O)c2N)cc1 (stereo not given)
inhibition (PEG-3 [1]): 47.8% | inhibition (PEG-3 [2]): 28.4% | inhibition [5]: 109% | inhibition [6]: 101%

CCc1nccn1C(=O)c1cnn2c(C(F)F)cc(-c3ccc(C)cc3)nc12
inhibition (PEG-3 [1]): 99.1% | inhibition (PEG-3 [2]): 102% | inhibition [5]: 102% | inhibition [6]: 115%

O=C(Nc1ccccc1)NN(C(=O)CCl)c1ccccc1
inhibition (PEG-3 [1]): 102% | inhibition (PEG-3 [2]): 101% | activity [3]: 98.3% | activity [4]: 98.3%

Cc1cc(C(=O)COC(=O)c2ccccc2Br)c(C)n1CC1CCCO1 (stereo not given)
inhibition (PEG-3 [1]): 95.8% | inhibition (PEG-3 [2]): 85.4% | activity [3]: 68.1% | activity [4]: 74.3%

— PubChem BioAssay
